Test results: the supplement of paper PMC12024424
Structures can show the parent of a compound that is named as a salt.

Tests used:
[1] = test system: Staphylococcus aureus Sa2 (MRSA, cystic fibrosis isolate); experiment: growth reduction vs untreated control (viable cell count); higher = stronger antibacterial activity; extreme values may be limits of the assay; conditions: 0.1 mM; 24 h
Protocol: (§1)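 Single-dose screen of the MedChem Express Drug Repurposing Library (0.1 mM, 1% DMSO) against planktonic MRSA S. aureus Sa2 (CF isolate) in TSB in 96-well plates, 37 °C aerobic, 24 h. Assays were run in triplicate and repeated twice.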

[2] = test system: Staphylococcus aureus Sa2 (MRSA, cystic fibrosis isolate); experiment: growth reduction vs untreated control (OD550); higher = stronger antibacterial activity; conditions: 0.1 mM; 24 h
Protocol: as §1

| Compound | growth reduction [1] [%] | growth reduction [2] [%] |
| --- | --- | --- |
| C[C@@H](NCCCc1cccc(C(F)(F)F)c1)c1cccc2ccccc12 [Cinacalcet] | 100 | – |
| COc1cccc2c1C(=O)c1c(O)c3c(c(O)c1C2=O)C[C@@](O)(C(=O)CO)C[C@@H]3O[C@H]1C[C@H](N)[C@@H](O)[C@H](C)O1 [Epirubicin (hydrochloride)] | 100 | 95 |
| CS(=O)(=O)c1cc(F)cc2c3c(n(Cc4ccc(Cl)cc4)c12)[C@@H](CC(=O)O)CC3 [Laropiprant] | 99 | 96.1 |
| CC(C)COc1ccc(CNC(=O)N(Cc2ccc(F)cc2)C2CCN(C)CC2)cc1 [Pimavanserin] | 100 | 100 |
| CCCCc1oc2ccccc2c1C(=O)c1cc(I)c(OCCN(CC)CC)c(I)c1 [Amiodarone (hydrochloride)] | 98 | 100 |
| O=C(O)CNC(=O)c1nc(Cl)c2ccccc2c1O | 100 | 100 |
| C=CC(=O)Nc1cc(Nc2nccc(-c3cn(C4CC4)c4ccccc34)n2)c(OC)cc1N(C)CCN(C)C [Almonertinib] | 100 | 100 |
| Cn1cc(-c2ccncc2)c(-c2ccc(OCc3ccc4ccccc4n3)cc2)n1 [Mardepodect (hydrochloride)] | 97 | 100 |
| CC1(C)S[C@@H]2[C@H](NC(=O)[C@H](N)c3ccccc3)C(=O)N2[C@H]1C(=O)OCOC(=O)[C@@H]1N2C(=O)C[C@H]2S(=O)(=O)C1(C)C [Sultamicillin (tosylate)] | 100 | 100 |
| COCC[n+]1c2c(n(Cc3cnccn3)c1C)C(=O)c1ccccc1C2=O [Sepantronium (bromide)] | 100 | 100 |
| CC(C)(C)c1cc(-c2cc(-c3ccc(C(=O)O)cc3)ccc2OCCO)ccc1N1CCCC1 [Trifarotene] | 100 | 100 |
| CN1C(C(=O)Nc2ccccn2)=C(O)c2sc(Cl)cc2S1(=O)=O [Lornoxicam] | 98 | 97.2 |
| N[C@@H](Cc1cc(I)c(Oc2cc(I)c(O)c(I)c2)c(I)c1)C(=O)O [L-Thyroxine (sodium salt pentahydrate)] | 100 | 100 |
| O=c1[nH]c(=O)n([C@H]2C[C@H](O)[C@@H](CO)O2)cc1/C=C/Br [Brivudine] | 100 | 100 |
| COCCN1CCC(N(Cc2ccc(-c3ccc(C(F)(F)F)cc3)cc2)C(=O)Cn2c(SCc3cccc(F)c3F)cc(=O)c3ccccc32)CC1 [Rilapladib] | 100 | 100 |
| Clc1ccc(C(Cn2ccnc2)OCc2c(Cl)cccc2Cl)c(Cl)c1 (configuration not stated) [Isoconazole (nitrate)] | 100 | 100 |
| COc1cccc(Nc2ncnn3ccc(CN4CC[C@@H](N)[C@H](O)C4)c23)c1 | 94 | 92.5 |
| O=C(NC[C@H]1CN(c2ccc(N3CCOCC3=O)cc2)C(=O)O1)c1ccc(Cl)s1 [Rivaroxaban] | 100 | 100 |
| C[C@@H]1CCc2ncc(F)cc2[C@H]2CCCN2c2ccn3ncc(c3n2)C(=O)N1 [Selitrectinib] | 97 | 96.9 |
| Cc1cc(C2CCCCC2)n(O)c(=O)c1 [Ciclopirox (olamine)] | 100 | 99.3 |
| COc1c(-c2ccc3cc(NS(C)(=O)=O)ccc3c2)cc(-n2ccc(=O)[nH]c2=O)cc1C(C)(C)C [Dasabuvir] | 93 | 91.1 |
| OCCN1CCN(CC/C=C2/c3ccccc3Sc3ccc(C(F)(F)F)cc32)CC1 [Flupentixol dihydrochloride] | 100 | 100 |
| CCC[C@H](Oc1cc(C)c(-n2cc(C(F)(F)F)cn2)c(C)c1)c1ccc(C(=O)NCCC(=O)O)cc1 | 100 | 100 |
| CN1CCN(c2ccc(C(=O)Nc3n[nH]c4ccc(Cc5cc(F)cc(F)c5)cc34)c(NC3CCOCC3)c2)CC1 [Entrectinib] | 96 | 100 |
| CCOC(=O)C1=C(C)NC(C)=C(C(=O)OC)C1c1cccc(Cl)c1Cl (configuration not stated) [Felodipine] | 100 | 100 |
| COc1ccc(NS(=O)(=O)c2c(F)c(F)c(F)c(F)c2F)cc1F [Batabulin] | 98 | 95.5 |
| O=C(NS(=O)(=O)c1ccc(Br)s1)c1ccc(Cl)cc1Cl [Tasisulam] | 100 | 100 |
| O=C(NCc1ccc(Oc2ccccc2)cc1)c1nc(-c2cc(Br)c(O)c(Br)c2)no1 | 100 | 95.3 |
| CC(=O)Oc1ccccc1C(=O)Nc1ncc([N+](=O)[O-])s1 [Nitazoxanide] | 100 | 99.5 |
